# About 83,000 compounds went through this panel and 20% of them were active in at least one assay; those are over-represented in the sample as a whole.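 Negative percent growth values reflect cell death: -40 means 40% of the cells present at the start died, and -100 means all died.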 A number with no mark means an inactive call. Activity calls are given as the source filed them. Rule for the calls: active = growth percent below 10; inactive = the rest.
# Experiments:
# Experiment in all cases: NCI-60 one-dose screen, 48 h (100 = growth as untreated, 0 = no growth, -100 = all killed)
# Settings in all cases: 10 µM unless noted
# NCI-H23 lung = test system: NCI-H23 lung
# NCI-H226 lung = test system: NCI-H226 lung
# NCI-H322M lung = test system: NCI-H322M lung
# HOP-62 NSCLC = test system: HOP-62 NSCLC
# NCI-H460 lung = test system: NCI-H460 lung
# NCI-H522 lung = test system: NCI-H522 lung
# A549/ATCC NSCLC = test system: A549/ATCC NSCLC
# 786-0 renal = test system: 786-0 renal
# COLO 205 colon = test system: COLO 205 colon
# DU-145 prostate = test system: DU-145 prostate
# K-562 leukemia = test system: K-562 leukemia
# MALME-3M melanoma = test system: MALME-3M melanoma
# MDA-MB-231 breast = test system: MDA-MB-231 breast
# RXF 393 renal = test system: RXF 393 renal
# SF-268 CNS = test system: SF-268 CNS
# SF-295 CNS = test system: SF-295 CNS
# SF-539 CNS = test system: SF-539 CNS
# UACC-257 melanoma = test system: UACC-257 melanoma
# M14 melanoma = test system: M14 melanoma
Compound,growth (NCI-H23 lung),growth (NCI-H226 lung),growth (NCI-H322M lung),growth (HOP-62 NSCLC),growth (NCI-H460 lung),growth (NCI-H522 lung),growth (A549/ATCC NSCLC),growth (786-0 renal),growth (COLO 205 colon),growth (DU-145 prostate),growth (K-562 leukemia),growth (MALME-3M melanoma),growth (MDA-MB-231 breast),growth (RXF 393 renal),growth (SF-268 CNS),growth (SF-295 CNS),growth (SF-539 CNS),growth (UACC-257 melanoma),growth (M14 melanoma)
S=C(Nc1ccc(Cl)cc1)Nc1ccc(Cl)cc1 (tested in a mixture with another compound),1.65% (active),16.4%,4.59% (active),6.8% (active),-17.4% (active),-27.9% (active),1.68% (active),22.1%,-95.7% (active),22.2%,12.1%,-7.85% (active),-58.7% (active),9.51% (active),23%,-6.55% (active),19.1%,-14.7% (active),19%
Nc1c(C(=O)Nc2ccccc2)sc2nc3c(cc12)C(=O)CCC3,39.5%,68%,67.1%,39.9%,12.9%,-33.8% (active),19.7%,36.2%,-18.4% (active),0.618% (active),17.1%,76.2%,52.1%,-9.9% (active),53.4%,-12.4% (active),0.845% (active),52.8%,1.11% (active)
O=C(O)c1cc2cc(OCc3ccccc3)ccc2[nH]1,103%,107%,99%,93.8%,98.4%,90.3%,90.9%,115%,93.7%,114%,112%,-20.3% (active),99.1%,111%,99.9%,108%,87.5%,48%,106%
CCOC(=O)N1C2CCC(C2)N1C(=O)OCC,104%,91.9%,115%,108%,108%,91.5%,107%,101%,110%,104%,94.6%,104%,115%,106%,97%,106%,132%,107%,108%
COc1cccc(NC(=O)OC(C)C)c1,98.7%,107%,99%,103%,105%,90.9%,94.7%,104%,103%,103%,88.1%,94.5%,116%,109%,108%,108%,106%,108%,112%
CC(C)c1ccc(-c2cnc3nonc3n2)cc1,56.2%,77.5%,65.8%,57.7%,70.5%,20%,53.2%,10.6%,38.1%,30.9%,6.39% (active),61.2%,38.5%,37.7%,62.4%,48.9%,14.5%,52%,7.59% (active)
O=S1(=O)NCCN1CCNc1nccc(-c2c(-c3cccc(O)c3)nc3sccn23)n1,104%,105%,115%,115%,107%,87.2%,106%,126%,42.4%,106%,–,4.99% (active),86.8%,111%,116%,93.2%,109%,59.7%,20.8%
CCN1C(=O)N(CC)C2C1NC(=O)N2/N=C/C=C/c1ccccc1 (stereo unspecified),64.5%,74.9%,63.8%,41.3%,24.4%,2.08% (active),45.4%,33%,27.4%,68.1%,17%,50.6%,71.5%,32.3%,59.7%,34.9%,25%,35.8%,28.5%
